Source: PubChem
A selection: hits, their analogues and other compounds. The true share with any hit is near 6.8%.
T cruzi growth-1: inhibitors of T. cruzi proliferation; T. cruzi beta-gal in NIH3T3, GalScreen luminescence, 90 h; inhibition, % at 8.34 µM; hit rate 5.9% among 77,000;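 active means mean inhibition above about 93%, with at least 55% of replicates each passing it, limit read from the data, passing the limit was not always enough; inconclusive means only one of those two conditions holds; inactive means neither condition holds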
C diff HTS: C. difficile growth inhibition | growth activity, negative = inhibition, % at 16 µg/mL (by protocol) | Clostridium difficile clinical isolate growth, OD600, 24 h; hits give low values | hit rate 0.25% among 86,000;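 active means mean growth activity at or below -80% and every replicate also at or below -80%; inconclusive means mean at or below -80% but some replicate above -80%; inactive means mean growth activity above -80%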
Pf Dd2 growth: blocks growth of Plasmodium falciparum Dd2 parasites | P. falciparum Dd2 growth, SYBR Green, 72 h; hits give low values | activity change, % at 10 µM | hit rate 2.3% among 94,000; in the data active means activity change below about -80%; inconclusive means no clear call, values can overlap the other calls
T cruzi growth-2: blocks T. cruzi growth in NIH3T3 host cells; AID 651739; inhibition, % at 8.35 µM; T. cruzi beta-gal in NIH3T3, GalScreen luminescence, 90 h; hit rate 72% among 5,600; shares compounds with T cruzi growth-1;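 active means mean replicate inhibition above about 95% and at least 55% of replicates individually reaching it, limit read from the data; inconclusive means only one of the two criteria is met; inactive means neither criterion is met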
T cruzi growth-3: Trypanosoma cruzi proliferation inhibition. inhibition, % at 2.09 µM. shares compounds with T cruzi growth-1. hit rate 21% among 5,600. T. cruzi beta-gal in NIH3T3, GalScreen luminescence, 90 h;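 active means mean inhibition above about 95%, with at least 55% of replicates also reaching it, limit read from the data; inconclusive means meets just one of the two conditions; inactive means meets neither condition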
3T3 cytotox: NIH/3T3 (mouse) viability loss | shares compounds with T cruzi growth-1 | NIH/3T3 viability, CellTiter-Glo ATP luminescence, 90 h | cytotoxicity (signal decrease), % at 8.35 µM | hit rate 14% among 5,600 | AID 651742;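 active means mean signal decrease across replicates above about 35% based on untreated-well scatter, with enough replicates individually passing, limit read from the data; inconclusive means no rule stated though some were filed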
3T3 cytotox 2: cytotoxicity in mouse NIH/3T3 fibroblasts; NIH/3T3 viability, CellTiter-Glo ATP luminescence, 90 h; AID 651744; inhibition, % at 24.9 µM; shares compounds with T cruzi growth-1; hit rate 56% among 5,600;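 active means mean loss of cell viability signal at or above a set limit, and enough replicates individually reaching it; inconclusive means meets only the mean limit or only the replicate share; inactive means meets neither condition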
Hits are given with their value.

Screening C[C@@H]1CN([C@H](C)CO)C(=O)c2cccc(NS(=O)(=O)c3cn(C)cn3)c2O[C@H]1CN(C)C(=O)Nc1ccc(F)cc1 returned T cruzi growth-1 inactive, C diff HTS inactive and Pf Dd2 growth inactive.
For C[C@@H]1CCCCO[C@@H](CN(C)Cc2ccccc2)[C@@H](C)CN([C@H](C)CO)C(=O)c2cc(NC(=O)c3ccccc3)ccc2O1 the results were T cruzi growth-1 inactive, C diff HTS inactive and Pf Dd2 growth inactive.
For CN(C)C(=O)[C@H]1[C@H](CO)[C@H]2Cn3c(cccc3=O)[C@@H]1N2C(=O)c1ccccc1 the results were T cruzi growth-1 inactive, C diff HTS inactive and Pf Dd2 growth inactive.
Cc1ccc(S(=O)(=O)Nc2ccc3c(c2)C(=O)N([C@@H](C)CO)C[C@H](C)[C@H](CN(C)S(=O)(=O)c2ccc(C)cc2)OCCCC[C@H](C)O3)cc1 was read as T cruzi growth-1 104, Pf Dd2 growth inactive, T cruzi growth-2 105, T cruzi growth-3 inactive, 3T3 cytotox inactive and 3T3 cytotox 2 inactive.
O=C(Nc1ccccc1)N1CCCCN2[C@H](C1)[C@@H](c1ccc(C#CC3CC3)cc1)[C@@H]2CO was read as T cruzi growth-1 105, C diff HTS inactive, Pf Dd2 growth inactive, T cruzi growth-2 96, T cruzi growth-3 inactive, 3T3 cytotox 43 and 3T3 cytotox 2 104.
For COc1ccc(S(=O)(=O)N2CC[C@H]3[C@@H](CO)N(C)c4ccc(-c5ccccc5F)cc4[C@H]32)cc1 the results were T cruzi growth-1 113.7, C diff HTS inactive, Pf Dd2 growth inactive, T cruzi growth-2 112.2, T cruzi growth-3 inactive, 3T3 cytotox inactive and 3T3 cytotox 2 inactive.
For COc1ccc(CN(C)C[C@H]2OCCCC[C@H](C)Oc3ccc(NC(=O)Nc4ccc(F)cc4)cc3C(=O)N([C@H](C)CO)C[C@@H]2C)cc1 the results were T cruzi growth-1 inactive, C diff HTS inactive and Pf Dd2 growth inactive.
`OC[C@@H]1[C@H](c2ccc(C#Cc3ccccc3F)cc2)[C@@H]2CN(Cc3cncnc3)CCCCN12` gave T cruzi growth-1 107, C diff HTS inactive, Pf Dd2 growth inactive, T cruzi growth-2 107, T cruzi growth-3 inactive, 3T3 cytotox 47 and 3T3 cytotox 2 104.
`O=C(C[C@@H]1CC[C@@H]2[C@H](COC[C@H](O)CN2C(=O)c2ccc3c(c2)OCO3)O1)NC1Cc2ccccc2C1` gave T cruzi growth-1 inactive, C diff HTS inactive and Pf Dd2 growth inactive.
For C[C@H]1CCCCO[C@@H](CN(C)C(=O)Nc2ccc(C(F)(F)F)cc2)[C@@H](C)CN([C@@H](C)CO)C(=O)c2cc(NC(=O)Cc3ccccc3)ccc2O1 the results were T cruzi growth-1 inconclusive, C diff HTS inactive, Pf Dd2 growth inactive, T cruzi growth-2 106.6, T cruzi growth-3 111.1, 3T3 cytotox inactive and 3T3 cytotox 2 24.2.
For Cc1noc(C)c1NC(=O)Nc1ccc2c(c1)C(=O)N([C@H](C)CO)C[C@H](C)[C@H](CN(C)C)OCCCC[C@H](C)O2 the results were T cruzi growth-1 inactive, C diff HTS inactive and Pf Dd2 growth inactive.
For COc1ccc(NC(=O)N(C)C[C@@H]2Oc3ccc(NC(=O)Cc4ccccc4)cc3CC(=O)N([C@@H](C)CO)C[C@H]2C)cc1 the results were T cruzi growth-1 inactive, C diff HTS inactive and Pf Dd2 growth inactive.
For CCCC(=O)Nc1ccc2c(c1)OC[C@@H](C)N(C(=O)C1CCCC1)C[C@@H](C)[C@@H](OC)CN(C)C2=O the results were T cruzi growth-1 inactive and Pf Dd2 growth inactive.
For Cc1ccc(S(=O)(=O)Nc2ccc3c(c2)C(=O)N([C@H](C)CO)C[C@H](C)[C@@H](CN(C)Cc2ccc(C(F)(F)F)cc2)OCCCC[C@H](C)O3)cc1 the results were C diff HTS inactive and Pf Dd2 growth inactive.
COc1cccc(S(=O)(=O)N(C)C[C@H]2Oc3ncc(C#CCC(C)C)cc3C(=O)N([C@H](C)CO)C[C@@H]2C)c1 was read as T cruzi growth-1 102, C diff HTS inactive, Pf Dd2 growth inactive, T cruzi growth-2 106, T cruzi growth-3 inactive, 3T3 cytotox inactive and 3T3 cytotox 2 60.
CN1[C@@H]2Cn3c(ccc(-c4ccncc4)c3=O)[C@H]1[C@@H](C(=O)NCCc1ccccc1)[C@@H]2CO was read as T cruzi growth-1 inactive, C diff HTS inactive and Pf Dd2 growth inactive.
Screening COc1ccccc1-c1ccc2c(c1)[C@H]1[C@H](CCN1C(=O)C1CCOCC1)[C@H](CO)N2 returned T cruzi growth-1 inactive, C diff HTS inactive and Pf Dd2 growth inactive.
